Measurements reported in PubChem BioAssay (EPA / NIEHS).
Activity calls are given as the source filed them. How the source made its calls: active means hit-call score of the fitted dose curve at least 0.9, where 1 is the maximum; inconclusive means response in the unintended direction; inactive means score below 0.9.

assay: Tanguay_ZF_120hpf_MORT_legacy: (Legacy) Oregon State University Tanguay Lab 120 Hour Post-fertilization zebrafish Assay for Mortality (AID 2283633)
Description: Tanguay_ZF_120hpf_legacy is a whole embryo, multiplexed endpoint assay using zebrafish larvae exposed for 120 hours post fertilization on a 96-well plate.Tanguay_ZF_120hpf_MORT_legacy is one of one assay component(s) measured or calculated from the Tanguay_ZF_120hpf_legacy assay. It is designed to make measurements of embryonic mortality as detected with brightfield microscopy of developing zebrafish embryos.Data from the assay component Tanguay_ZF_120hpf_MORT_legacy was analyzed into 1 assay endpoints. This assay endpoint, Tanguay_ZF_120hpf_MORT_legacy, was analyzed in the positive analysis fitting direction relative to DMSO as the negative control and baseline of activity. Using a type of viability reporter, gain-of-signal activity can be used to understand changes in developmentals as they relate to the whole embryo. To generalize the intended target to other relatable targets, this assay endpoint is annotated to the embryonic mortality intended target family, where the subfamily is embryonic mortality.
Zebrafish husbandry: Tropical 5D wild-type adult zebrafish were housed in at an approximate density of 1000 per 100 gallon tank at the Sinnhuber Aquatic Research Laboratory, Oregon State University, Corvallis, OR. Each tank was kept at standard laboratory conditions of 28C on a 14-h light/10-h dark photoperiod in fish water consisting of reverse osmosis water supplemented with a commercially available salt (Instant Ocean). Spawning funnels were placed into the tanks the night prior, and embryos were collected and staged. To increase bioavailability, the chorion was enzymatically removed using pronase (63.6mg/ml, >/= 3.5U/mg, Sigma-Aldrich: P5147) at 4 hours post fertilization (hpf) using a custom automated dechorionator.Chemical exposures: Six hpf dechorionated embryos were placed 1 embryo per well in a 96-well plate prefilled with 90 ul of EM using automated embryo placement systems (AEPS). Ten microliters of each row of dilution plate 2 was added to 2 exposure plates. The final DMSO concentration used was 0.64% (vol/vol). Thirty-two embryos were also exposed to 5uM trimethyltin chloride (positive control). Plates were sealed to prevent evaporation and foil covered to reduce light exposure and kept in a 28C incubator. Embryos were statically exposed until 120 hpf. At 24 hpf, embryos were assessed for photomotor response using a custom photomotor response analysis tool (PRAT) and for developmental toxicity endpoints (MO24: mortality at 24 hpf, DP: developmental progression, SM: spontaneous movement, and NC: notochord distortion). At 120 hpf, locomotor activity was measured using Viewpoint Zebralab and assessed for 18 endpoints. Zebrafish acquisition and analysis program (ZAAP), a custom program designed to inventory, acquire, and manage zebrafish data, was used to collect developmental endpoints as either present or absent (i.e., binary responses were recorded). If mortality occurred for an embryo (at either 24 or 120 hpf), the non-mortality endpoints were not measured.

Row | SMILES | outcome | AC50
1 | COP(=O)(OC)C(O)C(Cl)(Cl)Cl (stereo not given) | inactive | 
2 | CC(C)=CC1C(C(=O)OCN2C(=O)C3=C(CCCC3)C2=O)C1(C)C (stereo not given) | inactive | 
3 | CCc1cccc(CC)c1N(COC)C(=O)CCl |  | 13.4 µM (active)
4 | CNC(=O)Oc1cccc2c1OC(C)(C)O2 | inactive | 
5 | COP(=O)(OC)SCn1c(=O)oc2cc(Cl)cnc21 | inactive | 
6 | C#CC(C)(C)NC(=O)c1cc(Cl)cc(Cl)c1 | inactive | 
7 | CCOP(=S)(OCC)SCCSCC | inactive | 
8 | CCCOc1nn(C(=O)NS(=O)(=O)c2ccccc2C(=O)OC)c(=O)n1C | inactive | 
9 | CCCOCC(=Nc1ccc(Cl)cc1C(F)(F)F)n1ccnc1 | inactive | 
10 | CC1(C(=O)Nc2ccc(O)c(Cl)c2Cl)CCCCC1 | inactive | 
11 | CC(Oc1cccc(Cl)c1)C(=O)O (stereo not given) | inactive | 
12 | CCC(=O)Nc1ccc(Cl)c(Cl)c1 | inactive | 
13 | CC1=NNC(=O)N(/N=C/c2cccnc2)C1 | inactive | 
14 | CCCCOC(=O)[C@@H](C)Oc1ccc(Oc2ccc(C#N)cc2F)cc1 | inactive | 
15 | CCCCN(CC)c1c([N+](=O)[O-])cc(C(F)(F)F)cc1[N+](=O)[O-] | inactive | 
16 | CCOP(=O)(SC(C)CC)N1CCSC1=O (stereo not given) | inactive | 
17 | Cc1cc(C2CC2)nc(Nc2ccccc2)n1 | inactive | 
18 | CCOP(=S)(OCC)OC(Cl)C(Cl)(Cl)Cl (stereo not given) | inactive | 
19 | CSC1=N[C@@](C)(c2ccccc2)C(=O)N1Nc1ccccc1 |  | 12.6 µM (active)
20 | CNC(=O)ON=C(C)SC | inactive | 

Row | SMILES | outcome | AC50
21 | CON=C(C(=O)OC)c1ccccc1CON=C(C)c1cccc(C(F)(F)F)c1 | inactive | 
22 | CCCCSP(=O)(SCCCC)SCCCC | inactive | 
23 | CCOC(=O)COc1cc(-c2nn(C)c(OC(F)F)c2Cl)c(F)cc1Cl | inactive | 
24 | CC(C)[C@H](C(=O)O[C@H](C#N)c1cccc(Oc2ccccc2)c1)c1ccc(Cl)cc1 | inactive | 
25 | COc1cc(OC)nc(Sc2cccc(Cl)c2C(=O)O)n1 | inactive | 
26 | COc1cccc(C(=O)NN(C(=O)c2cc(C)cc(C)c2)C(C)(C)C)c1C | inactive | 
27 | C[Si](Cn1cncn1)(c1ccc(F)cc1)c1ccc(F)cc1 | inactive | 
28 | CCOP(=S)(Oc1cnc(C(C)(C)C)nc1)OC(C)C (stereo not given) | inactive | 
29 | O=[N+]([O-])c1cc(C(F)(F)F)c(Cl)c([N+](=O)[O-])c1Nc1ncc(C(F)(F)F)cc1Cl | inactive | 
30 | Cc1nn(-c2cc(NS(C)(=O)=O)c(Cl)cc2Cl)c(=O)n1C(F)F | inactive | 
31 | O=C(O)c1cc(Oc2ccc(C(F)(F)F)cc2Cl)ccc1[N+](=O)[O-] | inactive | 
32 | CSc1nnc(C(C)(C)C)c(=O)n1N | inactive | 
33 | CC(C1CC1)C(O)(Cn1cncn1)c1ccc(Cl)cc1 (stereo not given) | inactive | 
34 | CCCSP(=O)(OCC)Oc1ccc(Br)cc1Cl (stereo not given) | inactive | 
35 | CCOP(=O)(OCC)Oc1cc(C)nc(C(C)C)n1 | inactive | 
36 | CCOP(=S)(OCC)Oc1cc(C)nc(C(C)C)n1 | inactive | 
37 | CNC(=O)ON=C(SC)C(=O)N(C)C | inactive | 
38 | CCC(CC)Nc1c([N+](=O)[O-])cc(C)c(C)c1[N+](=O)[O-] | inactive | 
39 | C[N+]1(C)CCCCC1 | inactive | 
40 | CN(C)[C@@H]1C(=O)C(C(N)=O)=C(O)[C@@]2(O)C(=O)C3=C(O)c4c(O)cccc4[C@@](C)(O)[C@H]3[C@H](O)[C@@H]12 | inactive | 
